The results in this text go back to ChEMBL document CHEMBL1961873, “Compounds: GSK PKIS; Assays: Nanosyn kinase panel” (2012).
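Also: mean PAK6 inhibition reported from the GSK PKIS screen.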

Sequence of Serine/threonine-protein kinase PAK 6 (Homo sapiens) (Q9NQU5 whole entry, looked up): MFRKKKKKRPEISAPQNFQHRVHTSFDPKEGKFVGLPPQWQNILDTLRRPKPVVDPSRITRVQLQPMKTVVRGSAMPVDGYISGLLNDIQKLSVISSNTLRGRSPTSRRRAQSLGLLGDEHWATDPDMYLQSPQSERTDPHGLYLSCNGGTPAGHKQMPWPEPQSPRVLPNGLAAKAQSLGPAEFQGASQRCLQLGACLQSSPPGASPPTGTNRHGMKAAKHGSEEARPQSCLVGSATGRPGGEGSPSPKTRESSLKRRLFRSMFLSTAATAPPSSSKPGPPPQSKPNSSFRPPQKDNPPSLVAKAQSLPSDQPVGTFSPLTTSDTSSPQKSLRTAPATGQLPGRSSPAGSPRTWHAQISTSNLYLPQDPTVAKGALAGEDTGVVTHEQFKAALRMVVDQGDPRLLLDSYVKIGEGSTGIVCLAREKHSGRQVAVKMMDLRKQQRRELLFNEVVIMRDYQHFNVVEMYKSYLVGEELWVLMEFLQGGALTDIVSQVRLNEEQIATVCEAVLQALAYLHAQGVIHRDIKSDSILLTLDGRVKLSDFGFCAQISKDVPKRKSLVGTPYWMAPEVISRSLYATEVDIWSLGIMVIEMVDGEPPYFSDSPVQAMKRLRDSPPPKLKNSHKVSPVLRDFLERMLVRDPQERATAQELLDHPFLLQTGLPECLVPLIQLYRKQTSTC

The assay concerns the target Serine/threonine-protein kinase PAK 6 (Homo sapiens) (UniProt Q9NQU5). The conditions noted are these: at 0.1 µM.
For `O=C(Nc1n[nH]c2nc(-c3ccc(O)cc3)c(Br)cc12)C1CC1`, the inhibition was -0.4%.
To `Fc1ccc(-c2ncn(CCCN3CCOCC3)c2-c2ccncc2)cc1` belongs -0.97%; to `COc1ccc2cc(-c3c(-c4ccncc4)nc(-c4ccc([S+](C)[O-])cc4C)n3C)ccc2c1` (configuration not stated), -2.81%.
Take `c1ccc(Oc2ccc(Nc3ncc(-c4ccccc4)o3)cc2)cc1`: the inhibition is -2.49%.
In the case of `NC(=O)c1cc(-c2ccncc2)cc(-c2ccccc2)c1N`, the inhibition was -0.84%.
With `O=C(NCC1CC1)c1ccc(-c2cccc(C(=O)NC3CC3)c2)cc1`, the inhibition was -1.35%.
With `O=C1Nc2ccccc2/C1=C/Nc1ccc(-n2cncn2)cc1`, the inhibition was -0.09%.
In the case of `CN(C)c1ccc2c(c1)/C(=C/Nc1ccc(S(N)(=O)=O)cc1)C(=O)N2`, the inhibition was determined as 11.8%.
The figure for `CN(C)CCCNc1nccc(-c2c(-c3ccc(F)cc3)nn3cc(C(F)(F)F)ccc23)n1` is 2.33%; for `COc1ccc2ncn(-c3cc(O[C@H](C)c4ccccc4Cl)c(C(N)=O)s3)c2c1` it is -3.39%.
The figure for `CN(C)CCOc1ccc(-c2cc(-c3ccc4c(c3)CCC4=NO)c(-c3ccncc3)o2)cc1` is 1.99%; for `Cc1nnc(-c2ccc(C)c(-c3ccc(C(=O)NCc4ccc(Cl)cc4)cc3)c2)o1` it is -4.24%; for `O=C(Nc1n[nH]c2nc(-c3ccco3)ccc12)C1CC1` it is 6.27%.
To `CCc1ccc(Oc2nccc(-c3c(-c4ccc(F)cc4)ncn3C3CCNCC3)n2)cc1` belongs -5.49%; to `Fc1ccc(-c2c(-c3ccncc3)nc3n2CCS3)cc1`, 1.52%.
Turning to `Fc1ccc(-c2ncn(C3CCNCC3)c2-c2ccnc(Oc3ccc4c(c3)OCO4)n2)cc1`, the inhibition was determined as 1.43%.
To `Nc1nccc(-c2c(-c3ccc(F)cc3)ncn2C2CCC(O)CC2)n1` (configuration not stated) belongs 4.1%.
